The campaign covered roughly 52,000 sequences. About 3,800 (7.3%) were called active. Cut-off read from the data, not from the text of the source: active = GI50 up to about 1.1 µM and inactive = higher. Only a sample is shown. Potency and affinity values are given separately.

The test system of this assay is HOP-92.
For “[Bis(aminomethyl)diethylsilane]tetrachloroplatinum(IV), CHEMBL2146203”, halving of growth (GI50) required 4.25 µM.
In the case of “[Bis(aminomethyl)dimethylsilane]dichloroplatinum (II), CHEMBL2146201” it was 29.4 µM.
Consider “[Bis(aminomethyl)pentamethylenesilane]dichloropaltinum(II), CHEMBL2146202”, for which the GI50 (commonly the concentration giving 50% growth inhibition) turned out to be 40.4 µM.
For “[Bis(aminomethyl)dimethylsilane]tetrachloroplatinum(IV), CHEMBL2146190”, halving of growth (GI50) required 14.4 µM.
Next, “[Bis(aminomethyl)tetramethylenesilane]dichloropaltinum(II), CHEMBL2146205”: 28.4 µM; “mu-(1,7-nanodiamine-N,N')bis-(cis-aminedichloroplatimum (II)), CHEMBL2146215”: 41.8 µM; “cis-Bis[[(trimethylsilyl)methyl]amino]tetrachloroplatinum(IV), CHEMBL2146191”: 3.11 µM.
Take “[Bis(aminomethyl)pentamethylenesilane]tetrachloropaltinum(IV), CHEMBL2146204”: the GI50 came out at 24.2 µM.
Next, “[Bis(aminomethyl)ethylmethylsilane]tetrachloroplatinum(IV), CHEMBL2146192”: 21.3 µM; “[Bis(aminomethyl)tetramethylenesilane]tetrachloropaltinum(IV), CHEMBL2146189”: 21.5 µM; CISPLATIN, CHEMBL11359: 3.74 µM.
